# Source: PubChem
# Shown are actives, neighbours in structure and some others; about 21% of the full set was active somewhere.
# Pf growth 96h – Primary qHTS for delayed death inhibitors of the malarial parasite plastid, 96 hour incubation; P. falciparum luciferase reporter growth, 96 h; Potency, µM (top dose mostly 28.7 µM), for the others: at the top dose activity change, negative = inhibition, most hits filed as inhibitors; actives 6.9% (n = 320,000); AID 504834, 2011; also: potency is read from the fitted curve at half-maximal effect; % is scaled to controls: 0 for no effect and ±100 for the full control effect
#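 96 h incubation, 37 C, 5% CO2, of luciferase-reporter P. falciparum-infected RBCs (2% hematocrit, 0.05% parasitemia final) with test compounds; endpoint luminescence.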
# NS1 inh – qHTS Assay for Inhibitors of Influenza NS1 Protein Function; Potency, µM (highest dose often 46.1 µM), for inactives: top-dose activity, positive = more growth; actives 0.4% (n = 270,000); AID 2326, 2010; calls by dose curve; also: potency is read from the fitted curve at half-maximal effect; actives are rising curves; nearly all actives have a fitted effect of over 50% in size
#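 Growth recovery, yeast-based: influenza A NS1 expressed in S. cerevisiae causes slow growth, and suppressors are detected by OD600. The parent strain without NS1 is used as positive control.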
# Sm TGR block – qHTS Assay for the Inhibitors of Schistosoma Mansoni Peroxiredoxins; Schistosoma mansoni thioredoxin glutathione reductase (TGR), Q962Y6; purified TGR, DTNB reduction, TNB absorbance 405 nm; Potency, µM (top dose mostly 114 µM), for inactives: at the highest dose activity change, negative = inhibition, actives largely listed as inhibitors; actives 3% (n = 360,000); AID 485364, 2010; also: potency is read from the fitted curve at half-maximal effect; % is scaled to controls: 0 for no effect and ±100 for the full control effect; nearly all actives have a fitted effect of over 60% in size
#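 First, TGR (20 nM dispensed) and NADPH were mixed with compound. Second, a 15 min room-temperature incubation followed. Third, further NADPH and then DTNB were added to start the reaction. Finally, TNB absorbance was monitored kinetically.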
# CHX counter – Cycloheximide Counterscreen for Small Molecule Inhibitors of Shiga Toxin; actives 12% (n = 300,000); cell reporter, cycloheximide protein synthesis inhibition counterscreen; max response, %; in the data active = max response mostly above about 13%, no sharp cut-off; inactive = mostly below about 14%; also: read at 38.3 µM for the half of the compounds with a filed dose; 0% is about no effect
# Pf growth 48h – Primary qHTS for delayed death inhibitors of the malarial parasite plastid, 48 hour incubation | Potency, µM (series often up to 28.7 µM), for inactives: top-dose activity change, negative = inhibition, actives largely listed as inhibitors | AID 504832, 2011 | actives 5.9% (n = 310,000) | P. falciparum luciferase growth in erythrocytes, 48 h; also: potency is read from the fitted curve at half-maximal effect; % is scaled to controls: 0 for no effect and ±100 for the full control effect
#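 A one-generation exposure of luciferase-tagged malaria parasites in RPMI 1640/Albumax erythrocyte culture, 37 C and 5% CO2. Inhibition is inferred from decreased luminescence after adding detection reagent.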
# Shiga toxin inh – A qHTS for Small Molecule Inhibitors of Shiga Toxin. inhibition, % at 38.7 µM. Vero cells, Shiga toxin protein synthesis inhibition reporter. actives 9.2% (n = 290,000). AID 2315, 2010; in the data active = inhibition mostly above about 28%, no sharp cut-off; inactive = mostly below about 43%; also: 0% is about no effect
# An asterisk follows results filed as active; i = inactive; u = inconclusive; x = no result shown; [ ] = dose if it differs, or a comment. Unless noted, calls follow the shape of the dose curve; as a rule, active = well fitted curve in the direction sought with a large enough effect; inconclusive = small, poorly fitted or top-dose-only effect, or another doubt; inactive = no such curve, though single readings can be large; an effect the other way counts as inactive or inconclusive.
SMILES,Pf growth 96h,NS1 inh,Sm TGR block,CHX counter,Pf growth 48h,Shiga toxin inh
CCC[C@H](N[C@@H](C)C(=O)N1[C@@H]2CCCC[C@H]2C[C@H]1C(=O)O)C(=O)OCC,x,x,x,-4.7,x,23.0
C=CCOc1ccc(/C=C2\SC(=Nc3cccnc3)NC2=O)cc1,10.4µM*,4.3%,-0.5%,10.3*,u,22.1
O=C1CCCCN1CCCC(=O)N1CCCC(Nc2ccccc2)C1 (stereo unspecified),u,-9.8%,-3.4%,6.3,40.3%,-6.1
CC1CCC(C(C)C)C(OC(=O)COC(=O)c2cc(O)ccc2N)C1 (stereo unspecified),1.1%,u,-10.0%,24.2*,6.6%,56.6*
COc1cccc(CNC(=O)c2ccncc2)c1,-1.6%,9.3%,-8.1%,-2.3,30.2%,-16.7
Cc1ccc(NC(=O)CCC(=O)N/N=C/c2cccs2)cc1,u,x,-2.9%,5.9,-9.6%,45.5
Cc1ccsc1/C=C(/C#N)C(=O)NCc1ccccc1,39.8%,5.2%,0.8%,12.4*,33.3%,26.8
CC(=O)CCc1ccc(OCCCOc2cccc3cccnc23)cc1,u,-59.4%,4.3%,28.7*,u,45.6*
CCOc1ccc(S(=O)(=O)/N=C(/Nc2ccc(OC)cc2)c2ccccc2)cc1,84.1%,-10.2%,8.4%,13.4,u,8.5
CN(C)c1cnn(-c2ccccc2)c(=O)c1Cl,21.5%,8.6%,-1.5%,43.3*,40.0%,146.2*
Cc1cccc(C)c1NC(=S)N(Cc1ccccc1)Cc1cccs1,u,x,2.4%,-2.2,u,-14.7
COc1ccc(N2CCN(C(=O)c3cc4ccc5cccnc5c4[nH]3)CC2)cc1,x,x,1.1%,x,x,x
CSc1ncccc1C(=O)OCC(=O)c1ccccc1Br,-20.9%,x,16.7%,10.8,44.0%,4.5
CCCCCNS(=O)(=O)c1cc(C)ccc1OC,11.7µM*,-1.3%,-4.5%,-1.0,-11.2%,3.4
CCN(C(=O)C1CCN(S(=O)(=O)c2c(C)noc2/C=C/c2ccc(C)cc2)CC1)c1cccc(C)c1,x,x,4.1%,x,x,x
CCc1ccccc1NC(=O)c1ccc2c(c1)N(Cc1cccc(Cl)c1)C(=O)c1ccccc1S2(=O)=O,x,x,9.8%,x,x,x
Cc1c(NS(=O)(=O)c2cccc(C(=O)OCC(=O)N(C)C3CCCCC3)c2)c(=O)n(-c2ccccc2)n1C,u,x,2.0%,-3.2,-7.4%,-9.1
CC(C)(C)C(=O)[C@@H]1[C@@H]2C(=O)N(c3ccc4c(c3)OCCO4)C(=O)[C@@H]2C2c3ccccc3C=CN21 (stereo partly specified),-3.4%,-42.5%,-25.6%,15.7*,u,20.5
CC(NC(=O)c1ccc2c(c1)sc1nc(-c3ccc(F)cc3)cn12)C12CC3CC(CC(C3)C1)C2 (stereo unspecified),x,x,5.4%,x,x,x
CCCCN1C(=O)C(=O)N(CC(=O)Nc2sc(C)c(C)c2C(=O)OC)C1=O,-16.3%,x,-22.0%,x,-7.7%,x
Cc1cc(-c2ccc(S(=O)(=O)N3CCCCC3)s2)on1,u,3.2%,0.1%,-3.0,0.3%,-2.3
COc1cc(Cl)cc(C2NC(=O)NC(C)=C2C(C)=O)c1OCC(=O)O (stereo unspecified),13.0%,-0.5%,-7.0%,-5.6,x,-5.1
O=C(CSc1nnc(-c2ccncc2)n1Cc1ccco1)OC1CCCCC1,x,-1.3%,39.8µM*,14.6,-3.1%,-9.4
CCC(=O)Nc1ccc(C(=O)c2ccccc2)cc1,5.4%,-53.0%,u,20.1*,32.2%,34.7
CC(C)C(=O)NC(c1ccc(N(C)C)cc1)c1c(O)ccc2ccccc12 (stereo unspecified),u,2.0%,-33.5%,0.7,u,-5.6
SMILES,Pf growth 96h,NS1 inh,Sm TGR block,CHX counter,Pf growth 48h,Shiga toxin inh
CC(C)C(=O)NC(NC(=S)Nc1cccc2cccnc12)C(Cl)(Cl)Cl (stereo unspecified),-16.2%,-0.1%,-0.6%,-0.9,u,2.6
C/C(=N/NC(=S)Nc1cccc(C)c1)c1cccc([N+](=O)[O-])c1,11.6%,13.4%,x,-3.5,11.7µM*,9.7
N/C(=N\OC(=O)c1cccnc1)c1ccc(Cl)cc1Cl,i,x,-1.3%,22.1*,52.7%,44.2*
COc1cc(C)ccc1OCc1cc(C(=O)NC(C)Cn2cncn2)no1 (stereo unspecified),u,-4.6%,-6.0%,64.6*,-7.0%,81.1*
COc1ccc(N2C(=O)NC(=O)/C(=C\c3ccc([N+](=O)[O-])s3)C2=O)cc1,16.9%,x,7.94µM*,5.0,11.1%,15.3
Fc1cccc(CNc2ncnc3cc(Cl)ccc23)c1F,u,-62.1%,-2.4%,-3.7,x,-4.5
O=C(NNC1CC(=O)N(c2cccc(Cl)c2)C1=O)c1cccs1 (stereo unspecified),8.3%,30.0%,-11.8%,11.2,7.5%,38.8*
N#Cc1cc(-c2ccccc2)nc(NN)n1,10.4µM*,3.3%,4.8%,2.2,u,13.0
Cc1cc(C)cc(NC(=O)CCCN2C(=O)C(c3ccccc3)Oc3cccnc32)c1 (stereo unspecified),3.7µM*,2.1%,6.5%,5.6,u,-9.7
COc1ccc(NC(=O)CSc2ccc(-c3cccs3)nn2)cc1,x,x,7.6%,x,x,x
Cc1cccc(NC(=O)c2cc(NC(=O)c3ccco3)ccc2Cl)n1,-3.8%,-57.2%,-25.4%,24.8,0.0%,21.2*
O=C1CCCC(=O)N1c1ccc(F)cc1,42.8%,2.4%,7.7%,-3.1,-8.5%,-10.3
O=C1CCCC(=O)N1c1ccc(Oc2ccc(Cl)cc2)cc1,19.2%,2.4%,-11.0%,21.5*,18.1%,41.1*
COc1ccc(CC(=O)N2CCN(c3ccc(C4=NNC(=O)CC4C)cc3)CC2)cc1 (stereo unspecified),u,9.1%,-14.9%,-1.1,-12.0%,13.7
Nc1nc(-c2ccco2)nn1C(=O)CCc1ccccc1,4.7%,-4.1%,-23.4%,7.5,10.1%,-5.0
CC(C)[C@H](NC(=O)c1ccccc1Cl)C(=O)Nc1nc(-c2ccccn2)cs1,u,-38.4%,5.4%,7.7,9.28µM*,41.3
CCOc1cc(/C=C2/SC(=S)NC2=O)ccc1OC(=O)c1ccco1,5.7%,x,-8.2%,12.1*,29.7%,43.8
Cc1cccc(-n2ccnc2SCC(=O)Nc2cc(C)on2)c1,10.4µM*,3.9%,0.1%,5.1,-21.9%,4.0
O=C(NC1CCC(O)CC1)c1ccc(-c2ccc([N+](=O)[O-])cc2)o1 (stereo unspecified),15.6%,12.1%,1.41µM*,17.4*,20.3%,37.1
Cc1cc(C)n2nc(C(=O)OCC(=O)Nc3ccc4c(c3)OCO4)nc2n1,x,-1.3%,-7.8%,2.7,12.8%,-7.7
Cc1ccsc1C(=O)N(c1nc2ccccc2s1)c1c(C)cccc1C,8.28µM*,6.7%,-10.6%,-1.4,11.7µM*,-14.1
